Only some compounds are listed: those with a hit (about 3% of all), similar ones and a draw of the others.
TRAIL sens C8: sensitizes caspase-8 expressing cells to TRAIL; inhibition (viability loss, TRAIL sensitization), % at 10 µM; NB7+C8 cells + TRAIL, ATPlite viability luminescence; 360,000 tested, 1% active;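 active = compounds causing at least 50% loss of cell viability in the single-dose screen, relative to plate controls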
SENP8 block-1: blocks the human protease SENP8; Q96LD8; purified SENP8, Z-RLRGG-aminoluciferin cleavage, luminescence; inhibition, % at 10 µM; 330,000 tested, 1.2% active; AID 2540; in the data active = inhibition above about 50%
PPC-1+TRAIL kill: PPC-1 cancer cell killing with TRAIL present; PPC-1 cells + TRAIL, ATPLite viability luminescence; cell killing (% activity), % at 4 µM or 5 µM; 220,000 tested, 0.41% active; AID 1443;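 active = cell killing above 50% in the first pass at 4 µM, then a duplicate retest at 5 µM averaging 50% or more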;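 also: plate controls were cells with TRAIL plus DMSO for no effect and medium-only wells lacking cells for full effect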
SENP6 inh: SENP6 protease inhibition; inhibition, % at 10 µM; 330,000 tested, 1.8% active; AID 2599; Recombinant SENP6 catalytic domain, aminoluciferin luminescence; Q9GZR1;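 active = inhibition above about 50% at the single tested dose, limit read from the data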;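 also: plate controls were DMSO wells with enzyme for no effect and DMSO wells lacking enzyme for full effect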
Target sequence (Q9GZR1 628-1112 limits assumed): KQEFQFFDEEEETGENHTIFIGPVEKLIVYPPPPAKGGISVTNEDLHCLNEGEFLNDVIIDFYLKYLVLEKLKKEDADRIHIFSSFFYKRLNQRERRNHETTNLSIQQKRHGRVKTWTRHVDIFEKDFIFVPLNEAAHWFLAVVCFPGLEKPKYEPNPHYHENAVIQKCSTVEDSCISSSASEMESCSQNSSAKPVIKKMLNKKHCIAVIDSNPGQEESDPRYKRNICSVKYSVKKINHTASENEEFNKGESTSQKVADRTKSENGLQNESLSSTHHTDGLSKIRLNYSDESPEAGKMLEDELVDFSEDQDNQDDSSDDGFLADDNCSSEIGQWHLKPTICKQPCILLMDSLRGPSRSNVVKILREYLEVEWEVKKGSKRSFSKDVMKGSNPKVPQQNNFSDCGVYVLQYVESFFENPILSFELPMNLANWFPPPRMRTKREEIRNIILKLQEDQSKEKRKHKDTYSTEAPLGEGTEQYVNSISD
SENP7 inh: SENP7 protease inhibition; recombinant SENP7, Z-RLRGG-aminoluciferin luminescence, 40 min; inhibition, % at 5 µM; 330,000 tested, 1.5% active;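 active = inhibition above about 50% at the single test dose, limit read from the data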;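 also: plate controls were DMSO with enzyme for no effect and no enzyme buffer wells for full effect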
SENP8 block-2: inhibitors of human SENP8 protease. 360,000 tested, 0.64% active. AID 602440. recombinant SENP8, Nedd8 substrate fluorescence. Q96LD8. inhibition, % at 20 µM; in the data active = inhibition mostly above about 40%, no sharp cut-off; inactive = mostly below about 27%
SENP8 confirm: confirmation of human SENP8 protease inhibitors; inhibition, % at 12.5 µM; AID 488912; 6,200 tested, 40% active; Recombinant SENP8, Z-RLRGG-aminoluciferin luminescence, 60 min; shares compounds with SENP7 inh;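 active = mean inhibition across replicates above about 50%, limit read from the data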
SENP6 confirm: confirmation of human SENP6 protease inhibitors. AID 488915. 6,200 tested, 58% active. recombinant SENP6, Z-RLRGG-aminoluciferin luminescence. shares compounds with SENP7 inh. inhibition, % at 12.5 µM
SENP7 confirm: human SENP7 inhibition, confirmed; recombinant SENP7, Z-RLRGG-aminoluciferin luminescence, 40 min; AID 488917; 6,200 tested, 69% active; inhibition, % at 12.5 µM; shares compounds with SENP7 inh
Casp3 select: inhibits human caspase-3 in SENP selectivity test | shares compounds with SENP7 inh | purified caspase-3, Z-DEVD-aminoluciferin luminescence, 60 min | inhibition, % at 12.5 µM | 6,200 tested, 60% active | AID 488918;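 active = mean inhibition above about 50%, limit read from the data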;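 also: plate controls were enzyme with DMSO for no effect and wells without caspase-3 for full effect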
Luc interf: luminescence interference (SENP counter-screen). Pre-incubated SENP8/Z-RLRGG-aminoluciferin, luciferase luminescence interference. AID 488919. shares compounds with SENP7 inh. inhibition, % at 12.5 µM. 6,200 tested, 39% active;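 active = mean inhibition above about 50% when retested at one dose, limit read from the data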;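 also: plate controls were DMSO wells with completed reaction for no effect and substrate without enzyme for full effect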
* marks the source's active call; other numbers are inactive results.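 The calls were made as follows, unless noted: active = mean inhibition above about 50% in the one-dose retest (limit read from the data); inactive = the rest.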

CCn1c(SC2CCOC2=O)nnc1-c1ccc(Cl)cc1 (configuration not stated) was read as TRAIL sens C8 0, SENP8 block-1 4, PPC-1+TRAIL kill -4, SENP6 inh -2, SENP7 inh 3 and SENP8 block-2 7.
For CC(C)n1c(CNC(=O)c2ccccc2F)nnc1SCC(=O)c1ccc(F)cc1 the results were TRAIL sens C8 -9 and SENP8 block-2 -6.
Screening COc1ccc(C(=O)[C@@H]2CC[C@](C)(C(=O)O)C2(C)C)cc1 returned TRAIL sens C8 -8, SENP8 block-1 2, SENP6 inh -12, SENP7 inh -10 and SENP8 block-2 11.
For O=c1oc2ccccc2cc1-c1cn2cccnc2n1 the results were TRAIL sens C8 14, SENP8 block-1 36, PPC-1+TRAIL kill 0, SENP6 inh 58*, SENP7 inh 47, SENP8 block-2 -349, SENP8 confirm 46, SENP6 confirm 47, SENP7 confirm 82*, Casp3 select 82* and Luc interf 31.
Screening CCCC(=O)Nc1ccc(NC(=O)c2cc3ccccc3o2)c(OC)c1 returned TRAIL sens C8 -2, SENP8 block-1 2, SENP6 inh 29, SENP7 inh 54*, SENP8 block-2 -22, SENP8 confirm 8, SENP6 confirm 6, SENP7 confirm 27, Casp3 select 19 and Luc interf 7.
CCN(C(=O)N1CCOCC1)c1ccccc1C was read as TRAIL sens C8 -14, SENP8 block-1 4, SENP6 inh 0, SENP7 inh 0 and SENP8 block-2 8.
Cn1cc(CCNC(=O)CC2C(=O)NCCN2CC(c2ccccc2)c2ccccc2)cn1 (configuration not stated) was read as TRAIL sens C8 -5, SENP8 block-1 -5, PPC-1+TRAIL kill 6, SENP6 inh 11, SENP7 inh 7 and SENP8 block-2 -44.
`N/C(=N\OC(=O)c1ccc(Br)o1)c1ccccn1` gave TRAIL sens C8 24, SENP8 block-1 64*, PPC-1+TRAIL kill 8, SENP6 inh 50*, SENP7 inh 88*, SENP8 block-2 15, SENP8 confirm 86*, SENP6 confirm 85*, SENP7 confirm 97*, Casp3 select 94* and Luc interf 57*.
O=C(O)c1ccc(N/N=C/c2ccc(F)c(F)c2)cc1 was read as TRAIL sens C8 6, SENP8 block-1 97*, PPC-1+TRAIL kill 10, SENP6 inh 98*, SENP7 inh 97*, SENP8 block-2 -116, SENP8 confirm 99*, SENP6 confirm 100*, SENP7 confirm 102*, Casp3 select 97* and Luc interf 98*.
For CCOC(=O)c1c(C)[nH]c(N=Nc2cccc(OC)c2)c1C the results were TRAIL sens C8 17, SENP8 block-1 21, PPC-1+TRAIL kill -10, SENP6 inh 5, SENP7 inh 58*, SENP8 block-2 20, SENP8 confirm 58*, SENP6 confirm 62*, SENP7 confirm 88*, Casp3 select 27 and Luc interf 34.
Screening COc1ccc(NC(=O)c2cc3ccccc3cc2OC)cc1OC returned TRAIL sens C8 3, SENP8 block-1 -2, SENP6 inh 2, SENP7 inh 0 and SENP8 block-2 6.
For CCOc1ccc(NC(=S)NC(=O)c2ccco2)cc1 the results were TRAIL sens C8 -1, SENP8 block-1 6, PPC-1+TRAIL kill 26, SENP6 inh 17, SENP7 inh -7 and SENP8 block-2 11.
`Oc1ccc(/C=N/Nc2cc(N3CCOCC3)nc(N3CCOCC3)n2)cc1` gave TRAIL sens C8 6, SENP8 block-1 5, SENP6 inh 19, SENP7 inh 60*, SENP8 block-2 -12, SENP8 confirm 13, SENP6 confirm 33, SENP7 confirm 4, Casp3 select 0 and Luc interf 3.
O=c1c(Cl)c(NCCO)cnn1-c1cccc(Cl)c1 was read as TRAIL sens C8 -2, SENP8 block-1 -12, PPC-1+TRAIL kill 4, SENP6 inh -3, SENP7 inh -5 and SENP8 block-2 -15.
For O=C1c2ccc3c4c(ccc(c24)C(=O)N1c1cccc(O)c1)CC3 the results were TRAIL sens C8 1, SENP8 block-1 -2, PPC-1+TRAIL kill 4, SENP6 inh 17, SENP7 inh 1 and SENP8 block-2 -155.
Screening Cc1cc(C(=O)NCCc2ccccc2)c2cc(F)ccc2n1 returned TRAIL sens C8 -5, SENP8 block-1 -6, PPC-1+TRAIL kill -12, SENP6 inh -18, SENP7 inh -3 and SENP8 block-2 -3.
Screening N#CCSc1nnc2sc3ccccc3n12 returned TRAIL sens C8 -4, SENP8 block-1 -2, PPC-1+TRAIL kill 1, SENP6 inh -14, SENP7 inh 87*, SENP8 block-2 7, SENP8 confirm 9, SENP6 confirm 9, SENP7 confirm -9, Casp3 select -3 and Luc interf 0.
For Fc1ccc2cc(-c3cccnc3)ncc2c1 the results were TRAIL sens C8 14, SENP8 block-1 5, SENP6 inh -7, SENP7 inh 5 and SENP8 block-2 -18.
For COc1cccc(/C=N/NC(=O)c2ccoc2C)c1O the results were TRAIL sens C8 37, SENP8 block-1 87*, PPC-1+TRAIL kill -7, SENP6 inh 92*, SENP7 inh 95*, SENP8 block-2 -43, SENP8 confirm 93*, SENP6 confirm 93*, SENP7 confirm 100*, Casp3 select 97* and Luc interf 40.
`Cc1ccc2c(c1)/C(=N/OC(=O)c1ccc(F)cc1)CCS2` gave TRAIL sens C8 25, SENP8 block-1 -14, PPC-1+TRAIL kill 13, SENP6 inh 9, SENP7 inh 5 and SENP8 block-2 -63.
Screening Cn1cccc1C(=O)Nc1ccc(N2CCOCC2)cc1 returned TRAIL sens C8 37, SENP8 block-1 37, SENP6 inh 24, SENP7 inh 62*, SENP8 block-2 16, SENP8 confirm 59*, SENP6 confirm 54*, SENP7 confirm 82*, Casp3 select 85* and Luc interf 33.
